Experimental data published in PubChem BioAssay (NCATS).
Results filed as inconclusive are left out. Active and inactive are the calls of the source. The call rests on the fitted dose curve; in most records, active means well fitted curve in the direction sought with a large enough effect; inconclusive means small, poorly fitted or top-dose-only effect, or another doubt; inactive means no such curve, though single readings can be large; an effect the other way counts as inactive or inconclusive.

Legend:
[1] = qHTS of pediatric cancer cell lines to identify multiple opportunities for drug repurposing: Primary screen for TC32 cells (AID 1347089); further: nearly all actives have a fitted effect of over 60% in size
Outline: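 In the primary qHTS, MIPE compounds were tested at 11 concentrations (0.78 nM to 46 µM) and NPC compounds at 8 (0.59 nM to 46 µM) on TC32 cells for 48 h. CellTiter-Glo luminescence gave viability.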

[2] = qHTS of pediatric cancer cell lines to identify multiple opportunities for drug repurposing: Primary screen for DAOY cells (AID 1347090); further: nearly all actives have a fitted effect of over 55% in size
Outline: (§1)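 Eight- or eleven-point concentration series, 48 h treatment at 37 degrees C in growth media; readout CellTiter-Glo luminescence. Potency and efficacy were taken from the concentration-response curves.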

[3] = qHTS of pediatric cancer cell lines to identify multiple opportunities for drug repurposing: Primary screen for SJ-GBM2 cells (AID 1347091)
Outline: as §1

[4] = qHTS of pediatric cancer cell lines to identify multiple opportunities for drug repurposing: Primary screen for A673 cells (AID 1347092); further: nearly all actives have a fitted effect of over 45% in size
Outline: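 48 h compound exposure, A673, 500-1,000 cells/well, 37 degrees C/5% CO2. MIPE: 11-point, 0.78 nM-46 µM; NPC: 8-point, 0.59 nM-46 µM (final). Readout CellTiter-Glo luminescence after 15 min RT.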

[5] = qHTS of pediatric cancer cell lines to identify multiple opportunities for drug repurposing: Primary screen for SK-N-MC cells (AID 1347093)
Outline: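 Metabolically active cells were quantified by ATP-dependent luminescence (CellTiter-Glo, 15 min at room temperature) following 48 h treatment. Cells had been plated at 500-1,000 per well and settled for 5 h beforehand.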

[6] = qHTS of pediatric cancer cell lines to identify multiple opportunities for drug repurposing: Primary screen for BT-37 cells (AID 1347094)
Outline: (§2)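 ATP-based luminescence (CellTiter-Glo) quantifies viability after a 48-hour exposure. Compounds are dosed across 8 or 11 final concentrations; DMSO and 2.3 µM bortezomib serve as controls.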

[7] = qHTS of pediatric cancer cell lines to identify multiple opportunities for drug repurposing: Primary screen for NB-EBc1 cells (AID 1347095)
Outline: as §2

Measured: Potency
Potency means the concentration at half of the fitted maximal effect.

CC=C1NC(=O)[C@H]2CSSCCC=C[C@H](CC(=O)N[C@H](C(C)C)C(=O)N2)OC(=O)[C@H](C(C)C)NC1=O
active: [1] 0.0587 µM | [2] 0.0296 µM | [3] 0.0148 µM | [4] 0.0118 µM | [5] 0.0105 µM | [6] 0.0109 µM | [7] 0.0296 µM

Clc1cccc(-n2nnnc2NCc2ccccc2Oc2ccccn2)c1Cl
inactive: [1] | [2] | [3] | [4] | [5] | [6] | [7]

COc1cc2c(NC3CCN(C(C)C)CC3)nc(C3CCCCC3)nc2cc1OCCCN1CCCC1
inactive: [1]
active: [2] 18.7 µM | [3] 23.5 µM | [5] 29.6 µM | [6] 30.6 µM

O=C(CCCCCCNC(=O)c1cnc(N(c2ccccc2)c2ccccc2)nc1)NO
active: [1] 18.6 µM | [2] 18.7 µM | [3] 5.26 µM | [5] 2.96 µM | [6] 15.3 µM | [7] 4.18 µM

O=C(O)CCCc1c[nH]c2ccccc12
inactive: [1] | [2] | [3] | [4] | [5]
active: [7] 18.7 µM

Clc1cccc(-c2nnnn2Cc2cccnc2)c1Cl
inactive: [1] | [2] | [3] | [4] | [6] | [7]

CCc1c2c(nc3ccc(O)cc13)-c1cc3c(c(=O)n1C2)COC(=O)[C@]3(O)CC
active: [1] 0.0083 µM | [2] 0.0296 µM | [3] 0.0066 µM | [4] 0.0074 µM | [5] 0.0021 µM | [6] 0.0086 µM | [7] 0.001 µM

COc1ccc(CC2SC(=O)NC2=O)cc1C(=O)NCc1ccc(C(F)(F)F)cc1 (stereo not given)
inactive: [1] | [2] | [3] | [4] | [6]

Cc1c(Cn2c(C)nc3c(C(=O)O)cc(N4CCOCC4)cc32)cccc1C(F)(F)F
inactive: [1] | [3] | [6]
active: [2] 7.43 µM | [5] 0.059 µM | [7] 14.8 µM

Cc1ccc(C(=O)Nc2cccc(C(F)(F)F)c2)cc1-c1ccc2nc(NCCN3CCOCC3)ncc2c1
active: [1] 18.6 µM | [2] 14.8 µM | [3] 6.62 µM | [5] 4.69 µM | [6] 6.11 µM | [7] 3.72 µM

COc1cccc2nc(-c3cccs3)nc(NN3C(=O)C=C(C)C3=O)c12
active: [1] 1.86 µM | [2] 2.35 µM | [3] 0.935 µM | [4] 2.35 µM | [5] 0.0148 µM | [6] 0.863 µM | [7] 0.332 µM

CNc1nccc(-c2cccnc2Oc2cc(C(=O)Nc3cccc(C(F)(F)F)c3)ccc2C)n1
active: [2] 14.8 µM | [3] 9.35 µM | [4] 2.96 µM | [5] 3.72 µM | [7] 3.32 µM
inactive: [1]

CCC1=C[C@@H]2CN(C1)Cc1c([nH]c3ccccc13)[C@@](C(=O)OC)(c1cc3c(cc1OC)N(C)[C@@H]1[C@@](O)(C(=O)OC)[C@H](OC(C)=O)[C@]4(CC)C=CCN5CC[C@]31[C@@H]54)C2
active: [1] 0.104 µM | [2] 0.187 µM | [3] 0.0332 µM | [5] 0.0083 µM | [6] 0.0432 µM | [7] 0.235 µM

CC(O)C1C(=O)N2C(C(=O)O)=C(SC3CNC(C(=O)N(C)C)C3)C(C)C12 (stereo not given)
inactive: [1] | [2] | [3] | [5] | [6] | [7]

CNC(=O)c1cc(Oc2ccc(NC(=O)Nc3cc(C(C)(C)C)nn3-c3ccc4ncccc4c3)c(F)c2)ccn1
active: [2] 18.7 µM | [3] 1.32 µM | [4] 5.9 µM | [7] 2.35 µM
inactive: [1]

CC1(C)CCC(c2ccc(Cl)cc2)=C(CN2CCN(c3ccc(C(=O)NS(=O)(=O)c4ccc(N[C@H](CCN5CCOCC5)CSc5ccccc5)c(S(=O)(=O)C(F)(F)F)c4)cc3)CC2)C1
active: [2] 7.43 µM | [3] 0.0235 µM | [5] 0.0118 µM | [6] 13.7 µM | [7] 0.0187 µM
inactive: [1]

O=C(O)Cn1nnc(-c2cc(N3CCC(Oc4cc(F)ccc4Br)CC3)no2)n1
active: [3] 0.469 µM | [4] 0.372 µM
inactive: [1] | [2] | [7]

COc1ccc(C(=O)CC2(O)C(=O)Nc3c(Cl)ccc(Cl)c32)cc1 (stereo not given)
active: [1] 7.39 µM | [2] 3.72 µM | [3] 1.18 µM | [4] 2.35 µM | [5] 1.18 µM | [7] 0.418 µM

CC(NCc1ccc2c(c1)nc(NC(=O)c1ccc(-c3cn[nH]c3)s1)n2CC(C)(C)O)C(C)(C)C (stereo not given)
active: [1] 2.62 µM | [2] 2.96 µM | [3] 0.296 µM | [4] 0.187 µM | [5] 0.743 µM | [6] 0.485 µM | [7] 0.418 µM

Nc1ccc(S(=O)(=O)Nc2ncccn2)cc1
active: [5] 23.5 µM
inactive: [1] | [2] | [3] | [6] | [7]

Cc1ccc(NC(=O)C2(c3ccc4c(c3)OC(F)(F)O4)CC2)nc1-c1cccc(C(=O)O)c1
active: [1] 0.234 µM | [2] 0.469 µM | [3] 0.0372 µM | [5] 0.0469 µM | [6] 0.0385 µM | [7] 0.0662 µM

Cc1ccc2nc(NC(=O)CSc3nc4c(c(=O)n3-c3ccccc3)SCC4)sc2c1
inactive: [1]
active: [2] 18.7 µM | [3] 14.8 µM | [5] 26.4 µM

COc1ccc(F)c(F)c1C(=O)c1cnc(NC2CCN(S(C)(=O)=O)CC2)nc1N
active: [1] 5.87 µM | [2] 3.72 µM | [3] 0.743 µM | [4] 1.48 µM | [5] 1.87 µM | [6] 3.43 µM | [7] 0.296 µM

COc1cccc2c(NCc3ccccc3)nc(-n3c(N)nc4ccccc43)nc12
inactive: [1]
active: [2] 9.35 µM | [3] 9.35 µM | [4] 5.9 µM | [5] 3.72 µM | [6] 7.69 µM | [7] 9.35 µM

Cc1ccc(S(=O)(=O)Nc2cc(Cl)ccc2C(=O)Nc2nc(-c3ccccc3)cs2)cc1
active: [2] 11.8 µM | [3] 7.43 µM | [5] 7.43 µM | [6] 17.2 µM | [7] 7.43 µM
inactive: [1]

Cc1[nH]nc2ccc(-c3cncc(OC[C@@H](N)Cc4ccccc4)c3)cc12
active: [1] 4.66 µM | [2] 2.96 µM | [3] 0.743 µM | [4] 0.235 µM | [5] 0.526 µM | [6] 1.22 µM | [7] 0.469 µM

CC=CC1=C(C(=O)O)N2C(=O)[C@H](NC(=O)[C@H](N)c3ccc(O)cc3)[C@@H]2SC1
inactive: [1] | [2] | [3] | [7]
active: [4] 0.935 µM | [5] 23.5 µM

Nc1ncnc2c1c(-c1cccc(OCc3ccccc3)c1)cn2C1CC(CN2CCCC2)C1 (stereo not given)
inactive: [2]
active: [1] 6.58 µM | [3] 20.9 µM | [4] 18.7 µM | [5] 0.662 µM | [7] 4.69 µM

N#Cc1c(O)c2c(-c3ccc(-c4ccccc4O)cc3)csc2[nH]c1=O
inactive: [1] | [2] | [3] | [5] | [6] | [7]

NC(=O)Nc1cc(-c2cccc(F)c2)sc1C(=O)N[C@H]1CCCNC1
active: [1] 2.34 µM | [2] 1.87 µM | [3] 0.235 µM | [5] 0.0372 µM | [6] 0.485 µM | [7] 0.296 µM

Cc1cc(Nc2cc(N3CCN(C)CC3)nc(C=Cc3ccccc3)n2)n[nH]1
active: [1] 6.02 µM | [2] 42.9 µM | [3] 13.6 µM | [4] 10.8 µM | [5] 1.52 µM | [6] 44.4 µM | [7] 4.29 µM

COC(=O)Nc1nc2ccc(C(=O)c3ccc(F)cc3)cc2[nH]1
active: [2] 0.743 µM | [3] 0.526 µM | [4] 0.59 µM | [5] 0.372 µM | [7] 0.264 µM
inactive: [1]

CCn1cc(-c2ccnc3[nH]c(-c4cccc(CN(C)C)c4)cc23)c(-c2ccc(NC(=O)N(C)C)cc2)n1
active: [1] 0.104 µM | [2] 5.9 µM | [3] 0.0833 µM | [4] 4.69 µM | [5] 0.0469 µM | [6] 19.3 µM | [7] 0.469 µM

CCCCOc1c(C(=O)c2c(F)cc(C)cc2F)cnc2n[nH]cc12
inactive: [1]
active: [2] 11.8 µM | [3] 1.18 µM | [4] 2.35 µM | [5] 1.66 µM | [6] 17.2 µM | [7] 2.35 µM

CS(=O)(=O)c1ccc(-c2cnc(N)c(C(=O)Nc3ccccc3)n2)cc1
active: [5] 4.18 µM
inactive: [1] | [2] | [6]

C=C1C(=CC=C2CCCC3(C)[C@@H]([C@H](C)C=CC=CC(O)(CC)CC)CC[C@@H]23)C[C@@H](O)C[C@@H]1O (stereo not given in full)
active: [2] 23.5 µM | [4] 18.7 µM | [5] 6.62 µM | [7] 18.7 µM
inactive: [1]

Nc1ccccc1NC(=O)c1ccc(CNc2nccc(-c3cccnc3)n2)cc1
active: [1] 6.58 µM | [2] 7.43 µM | [4] 2.35 µM | [5] 0.187 µM | [6] 3.06 µM | [7] 0.743 µM

CC[C@H](CO)Nc1nc(NCc2ccccc2)c2ncn(C(C)C)c2n1
inactive: [1]
active: [2] 23.5 µM | [3] 16.6 µM | [6] 27.3 µM

CNC(=O)c1ccccc1Nc1nc(Nc2ccc(N3CCOCC3)cc2OC)ncc1Cl
active: [1] 3.3 µM | [2] 14.8 µM | [4] 1.87 µM | [5] 0.209 µM | [6] 7.69 µM | [7] 0.662 µM

CC(=O)Nc1nc(C)c(-c2ccc(Cl)c(S(=O)(=O)NCCO)c2)s1
active: [1] 4.15 µM | [3] 1.87 µM | [4] 1.87 µM | [5] 0.132 µM | [6] 15.3 µM | [7] 3.72 µM

CN(c1ncccc1CNc1nc(Nc2ccc3c(c2)CC(=O)N3)ncc1C(F)(F)F)S(C)(=O)=O
active: [1] 13.1 µM | [2] 18.7 µM | [5] 2.96 µM | [6] 9.68 µM | [7] 4.69 µM
